The values that follow come from PubChem BioAssay (NCATS).

Inconclusive results are not listed. A call without a number means that no potency is given here. Activity calls are given as the source filed them. Calls come from the whole dose curve; as a rule, active = well fitted inhibition curve with a large enough effect; inconclusive = small, poorly fitted or top-dose-only effect; inactive = flat fitted curve, though single readings scatter.

The assay in a line: qHTS for Inhibitors of Plasmodium falciparum (HB3) proliferation (AID 504318). Note: nearly all actives have a fitted effect of over 60% in size. As to conditions: P. falciparum HB3 in erythrocytes, SYBR Green DNA, 72 h; series mostly up to 7.21 µM. The method in brief: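 Erythrocytes infected with P. falciparum line (0.3% parasitemia, 2.5% hematocrit final) incubated with compounds 72 h at 37 °C, 5% CO2; SYBR Green lysis buffer added, fluorescence read next day. Normalized to 0.29 uM artemisinin and DMSO.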
Regarding `CC1(OC(=O)CCc2ccccc2)C(=O)C=C2C=C(c3ccc(C#N)cc3)N(c3ccccc3)C=C2C1=O` (configuration not stated), the Potency result is “inactive”.

With `CCCCC1=CC2=CC(=O)C(C)(OC(=O)CC)C(=O)C2=CN1CCCN(CC)CC` (configuration not stated), the Potency result is “inactive”. On to `COC(=O)C(C(=O)OC)C1c2ccccc2C=C(C)N1C(=O)OC` (configuration not stated), for which the Potency entry is “inactive”. In the case of `COC(=O)C1=C(C(=O)OC)[C@@H]2Nc3ccccc3[C@@]23C[C@@H](C(=O)OC)N(S(=O)(=O)c2c(C)noc2C)C3=N1`, the Potency result was “inactive”. As for `C=CCN1C=C2C(=O)C(C)(OC(=O)CC)C(=O)C=C2C=C1CCCC` (configuration not stated), the entry is “inactive”. As for `COC(=O)C1=C(C(=O)OC)[C@@H]2Nc3ccccc3[C@@]23C[C@@H](C(=O)OC)N(C(=O)c2ccc(Br)cc2)C3=N1`, the Potency result is “inactive”. As to `C=CCOC(=O)N[C@H](C(C(=O)OC)=C(C)NCc1ccccc1)c1ccc(C)cc1`, the Potency entry was “inactive”. As for `CCCCC1=CC2=CC(=O)C(C)(OC(=O)CC)C(=O)C2=CN1C1CCCC1` (configuration not stated), the entry is “inactive”.

`CCCCC1=CC2=CC(=O)C(C)(OC(=O)CC)C(=O)C2=CN1c1ccncc1` (configuration not stated): the Potency entry was “inactive”. As for `COC(=O)C1=C(C(=O)OC)[C@@H]2Nc3ccccc3[C@@]23C[C@@H](C(=O)OC)N=C3N1`, the Potency result is “inactive”. Take `CCCCc1nc2c(c3c1C[C@H](C)OC3)CN(S(=O)(=O)c1c(C)noc1C)CC2`: the Potency entry is “inactive”. To `CCOC(=O)CN1C(=O)N[C@@H](CCc2ccccc2)[C@H](C(C)=O)[C@H]1C` belongs “inactive”; to `CC[C@@H](C)CN1C(=O)N[C@@H](c2ccccc2)C(C(C)=O)=C1C`, “inactive”. Regarding `CCCCC1=CC2=CC(=O)C(C)(OC(=O)CC)C(=O)C2=CN1CCOC` (configuration not stated), the Potency entry was “inactive”. On to `CCCCC1=CC2=CC(=O)C(C)(OC(=O)CC)C(=O)C2=CN1CCc1ccccn1` (configuration not stated), for which the Potency result was “inactive”. For `CCOC(=O)CN1C(=O)N[C@@H](CCc2ccccc2)C(C(=O)OC)=C1C`, the Potency result is “inactive”. On to `Cc1ccc(S(=O)(=O)N2CCc3nc(-c4ccccc4)c4c(c3C2)CO[C@@H](C)C4)cc1`, for which the Potency result was “inactive”. On to `COC(=O)C1=C(C)N(Cc2ccco2)C(=O)N[C@@H]1c1ccc(Br)cc1`, for which the Potency result was “inactive”. For `COC(=O)N1C(C)=Cc2ccccc2C1C/C(C)=C/C(C)=O` (configuration not stated), the Potency entry is “inactive”. For `CCCCC1=CC2=CC(=O)C(C)(OC(=O)CC)C(=O)C2=CN1CCCCO` (configuration not stated), the Potency entry is “inactive”. On to `COCCN1C=C2C(=O)C(C)(OC(=O)CCc3ccccc3)C(=O)C=C2C=C1c1ccc(C#N)cc1` (configuration not stated), for which the Potency entry was “inactive”.

Turning to `COC/C=C/C1=CC2=CC(=O)C(C)(OC(=O)c3cnc4ccccc4n3)C(=O)C2=CN1Cc1ccco1` (configuration not stated), the Potency result is “inactive”.
